Only a selection was taken, and hits are over-represented in it overall.
VCAM1 pot: TNF alpha stimulated VCAM1 expression potentiation; HUVEC TNFa-stimulated VCAM-1 immunofluorescence, high-content imaging; scaled per plate to unstimulated/TNFa-only wells; activation, % at 2 µM; 0.19% of 93,000 active; AID 808;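 active means activation above the screen mean plus 3 SD, with well images confirming the hit on visual review, cut at about 28% in these data, passing the limit was not always enough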;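 further: signal is the number of cytoplasmic VCAM-1 stained grains per positive cell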
VCAM1 pot conf: enhancers of VCAM1 induction in HUVEC – imaging, triplicate retest, confirmation. activation, % at 2 µM. AID 1034. 230 tested, under 10 active. shares compounds with VCAM1 pot. HUVEC TNFa-stimulated VCAM-1 immunofluorescence imaging;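 active means activation above 30% in triplicate retests at 2 µM, then confirmed by visual review of the well images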
Numbers stand for hits; i = inactive; ? = inconclusive.

SMILES	VCAM1 pot	others
Cc1occc1C(=O)N1CCC2(CC1)OCCO2	i
Cc1ccc(S(=O)(=O)N(C)CCCC(=O)N2CCN(c3ccccn3)CC2)cc1	81.0	VCAM1 pot conf=i
Cc1cc(C)c(NC2=NCCCS2)c(C)c1	i
O=C1CN(C(=O)CN2CCCCC2)C(c2ccccc2)c2cc(Br)ccc2N1 (stereo not given)	i
Cc1ccc(-c2nc3ccccc3c(=O)n2-c2nccs2)cc1	56	VCAM1 pot conf=i
C/C(Cl)=C/CC1(CN2CCCC2=O)C(=O)NC(=O)NC1=O	106	VCAM1 pot conf=i
Cc1cc(C=O)c(C)n1CC1CCCO1 (stereo not given)	i
Cc1sc2nc(COC(=O)Cc3ccccc3)[nH]c(=O)c2c1C	i
COc1ccc(OP(=O)(Nc2ccccc2)Nc2ccccc2)cc1	i
COc1ccc(Oc2cc(NC(=O)c3nn(C)cc3[N+](=O)[O-])cc([N+](=O)[O-])c2)cc1	i
COC(=O)c1cc2c(s1)=NC=NP=2(N1CCOCC1)N1CCOCC1	i
COc1ccc(Cl)cc1NC1=NCC(C)S1 (stereo not given)	i
CC1CN=C(Nc2ccc(N(C)C)cc2)S1 (stereo not given)	i
COc1ccc(/C=C2\C(=N\O)C3CCN2CC3)cc1	i
CCCCC(=O)C1C(=O)NC(=O)NC1=O	i
CC(=NCCN1CCCCC1)c1c(O)[nH]c(=O)[nH]c1=O	i
CCOP(=S)(OCC)c1ccc(N(C)C)cc1	i
Cc1ccc2cccc(OC(=O)N3CCCC3)c2n1	?	VCAM1 pot conf=i
CC(Cc1ccccc1)NC(=O)NC(C)Cc1ccccc1 (stereo not given)	33	VCAM1 pot conf=i
CS(=O)(=O)N1CCCC(C(=O)N2CCC3(CC2)OCCO3)C1 (stereo not given)	i

Screens (PubChem)
